In PubChem BioAssay (EPA / NIEHS):
Where “and” joins values, the source holds several entries; their conditions need not be identical. Identical values can stand only once. More than one record can exist for a structure, and the calls need not agree. Calls of active or inactive are those of the source. How the source made its calls: active means hit-call score of the fitted dose curve at least 0.9, where 1 is the maximum; inactive means score below 0.9.

Key:
[1] = read-out: Macrophage colony-stimulating factor (MCSF), CSF1 (gene 1435); experiment: BSK_hDFCGF_MCSF: BioMAP Diversity Plus: hDFCGF Assay for Macrophage colony-stimulating factor (MCSF) Biomarker Activity (AID 2283060); details: primary human foreskin fibroblasts; actives raise or lower the signal
Method in brief: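 fibroblasts (human foreskin, primary), 24 h post-dose; M-CSF by ELISA; bidirectional fit, DMSO = baseline.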

[2] = BSK_hDFCGF_SRB: Viability Assessment in the BioMAP Diversity Plus: hDFCGF Assay (AID 2283061); details: primary human foreskin fibroblasts;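 further: cells exposed to compound for 24 h before the read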
Method in brief: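 SRB-based viability read on primary human skin fibroblasts at 24 h: TCA fixation, 0.1% dye, 560 nm. Gain or loss of signal is fitted against the DMSO negative control.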

[3] = read-out: TIMP metallopeptidase inhibitor 1 (TIMP1), TIMP1 (gene 7076); experiment: BSK_hDFCGF_TIMP1: BioMAP Diversity Plus: hDFCGF Assay for TIMP metallopeptidase inhibitor 1 (TIMP1) Biomarker Activity (AID 2283062); details: primary human foreskin fibroblasts; actives raise or lower the signal
Method in brief: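 Bidirectional curve fitting against DMSO baseline yielded this endpoint, based on ELISA detection of TIMP-1 in primary human foreskin fibroblasts exposed to compound for 24 h.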

[4] = read-out: Monokine induced gamma interferon (MIG), CXCL9 (gene 4283); experiment: BSK_hDFCGF_MIG: BioMAP Diversity Plus: hDFCGF Assay for Monokine induced gamma interferon (MIG) Biomarker Activity (AID 2283063); details: primary human foreskin fibroblasts; actives raise or lower the signal
Method in brief: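 Endpoint derived by bidirectional fitting relative to DMSO; MIG quantified via ELISA in primary human foreskin fibroblasts harvested 24 h after dosing.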

[5] = read-out: Matrix Metallopeptidase 1 (MMP1), MMP1 (gene 4312); experiment: BSK_hDFCGF_MMP1: BioMAP Diversity Plus: hDFCGF Assay for Matrix Metallopeptidase 1 (MMP1) Biomarker Activity (AID 2283064); details: primary human foreskin fibroblasts; actives raise or lower the signal
Method in brief: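 Human foreskin fibroblasts exposed to chemical for 24 h; MMP1 detected by ELISA, with DMSO as baseline for bidirectional fitting.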

[6] = read-out: Vascular cell adhesion molecule 1 (VCAM1), VCAM1 (gene 7412); experiment: BSK_hDFCGF_VCAM1: BioMAP Diversity Plus: hDFCGF Assay for Vascular cell adhesion molecule 1 (VCAM1) Biomarker Activity (AID 2283065); details: primary human foreskin fibroblasts; actives raise or lower the signal;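 on AC50: VCAM-1 protein level quantified by ELISA after 24 h chemical exposure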
Method in brief: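 Measured after 24 h chemical treatment of primary human skin fibroblasts, VCAM-1 was detected by ELISA and concentration-response analysed in both directions versus DMSO vehicle.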

[7] = read-out: Plasminogen activator inhibitor-1 (PAI1), SERPINE1 (gene 5054); experiment: BSK_hDFCGF_PAI1: BioMAP Diversity Plus: hDFCGF Assay for Plasminogen activator inhibitor-1 (PAI1) Biomarker Activity (AID 2283066); details: primary human foreskin fibroblasts; actives raise or lower the signal
Method in brief: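 Human skin fibroblast cultures receive chemical for 24 h before PAI-1 is measured by ELISA; signal changes are fitted bidirectionally against DMSO-treated wells.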

[8] = read-out: Intercellular Adhesion Molecule 1 (ICAM1), ICAM1 (gene 3383); experiment: BSK_KF3CT_ICAM1: BioMAP Diversity Plus: KF3CT Assay for Intercellular Adhesion Molecule 1 (ICAM1) Biomarker Activity (AID 2283067); details: primary human keratinocytes with fibroblasts; actives raise or lower the signal
Method in brief: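 Bidirectional curve fitting against a DMSO baseline was applied to ICAM-1 ELISA signal from primary human skin co-cultures harvested 24 h after treatment, with SRB staining of parallel wells for overt cytotoxicity.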

[9] = read-out: Interferon-gamma inducible Protein 10 (IP10), CXCL10 (gene 3627); experiment: BSK_KF3CT_IP10: BioMAP Diversity Plus: KF3CT Assay for Interferon-gamma inducible Protein 10 (IP10) Biomarker Activity (AID 2283068); details: primary human keratinocytes with fibroblasts; actives raise or lower the signal
Method in brief: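 In a primary skin co-culture of keratinocytes and fibroblasts, IP-10 is quantified by ELISA at 24 h after dosing. SRB staining of parallel wells monitors overt toxicity. Curves are fitted both directions against DMSO.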

[10] = BSK_KF3CT_SRB: Viability Assessment in the BioMAP Diversity Plus: KF3CT Assay (AID 2283069); details: primary human keratinocytes with fibroblasts;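 further: read 24 h after compound addition; fitted for both signal gain and loss against DMSO baseline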
Method in brief: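 Overt cytotoxicity is assessed as total protein by sulforhodamine B staining in parallel human skin co-cultures at 24 h after dosing. DMSO serves as negative control and baseline.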

Measured: AC50

c1ccc2c(c1)Nc1ccccc1S2
active: [1] 9.32 µM | [6] 20 µM | [7] 29.4 µM
inactive: all other assays above

O=C(O)C(F)(F)C(F)(F)C(=O)O
active: [4] 14.1 µM
inactive: [1] | [2] | [3] | [4] | [5] | [7] | [8] | [9] | [10]

OCC(F)(F)OC(F)(F)C(F)(F)OC(F)(F)C(F)(F)OC(F)(F)CO
inactive: [1] | [2] | [3] | [7] | [9] | [10]
active: [1] 14 µM | [2] 5.95 µM | [4] 16.8 µM and 23.2 µM | [5] 10.5 µM and 8.39 µM | [6] 13.4 µM and 8.26 µM

c1ccc(OP(Oc2ccccc2)Oc2ccccc2)cc1
inactive: all assays above

O=C(O)C(Cl)Cl
inactive: all assays above

O=C(O)C=CC(F)(C(F)(F)F)C(F)(F)F
inactive: all assays above

ClC(Cl)(Cl)c1ccccc1
inactive: all assays above

COCCOCCO
inactive: all assays above

CC(C)Nc1ccc(Nc2ccccc2)cc1
active: [1] 6.38 µM | [2] 6.01 µM | [3] 6.56 µM | [4] 6.46 µM | [5] 11.4 µM | [6] 2.21 µM | [7] 7.9 µM | [9] 32.7 µM

O=[N+]([O-])c1ccc(Cl)c(Cl)c1
inactive: all assays above

COP(=O)(CCC(=O)NCO)OC
inactive: all assays above

O=c1ssc(Cl)c1Cl
active: [1] 3.29 µM | [2] 2.71 µM | [3] 2.65 µM | [4] 5.86 µM | [5] 4.13 µM | [6] 4 µM | [7] 4.05 µM | [9] 7.06 µM | [10] 2.83 µM

CC(C)(C)c1ccccc1OP(=O)(Oc1ccccc1)Oc1ccccc1
active: [1] 20 µM | [2] 25 µM | [3] 20 µM | [6] 20 µM
inactive: all other assays above

O=C(O)C(F)(F)OC(F)(F)C(F)(F)OC(F)(F)F
inactive: all assays above

CCOP(=S)(OCC)SCn1nnc2ccccc2c1=O
active: [1] 20 µM
inactive: all other assays above

O=P(OCC(Br)CBr)(OCC(Br)CBr)OCC(Br)CBr (stereo not given)
active: [9] 26.2 µM
inactive: all other assays above

CCCCCCCc1ccc(O)cc1
active: [1] 20 µM | [2] 30 µM | [3] 32.5 µM | [4] 28.5 µM | [5] 33.6 µM | [6] 20.7 µM | [7] 30.3 µM | [9] 29 µM | [10] 30.7 µM

O=C(O)C1C(C(=O)O)C2(Cl)C(Cl)=C(Cl)C1(Cl)C2(Cl)Cl (stereo not given)
inactive: all assays above

COC(=O)C(F)(F)C(F)(F)OC(F)(C(F)(F)F)C(F)(F)OC(F)=C(F)F (stereo not given)
active: [6] 2.13 µM and 2.85 µM
inactive: all other assays above

O=[N+]([O-])c1ccccc1
inactive: all assays above

C=CC(=O)OCC(F)(F)C(F)F
inactive: [2] | [5] | [7] | [9] | [10]
active: [1] 22.8 µM and 23 µM | [3] 30 µM and 31.7 µM | [4] 36.7 µM and 38.4 µM | [5] 4.6 µM

CCCCC(CC)COC(=O)c1c(Br)c(Br)c(Br)c(Br)c1C(=O)OCC(CC)CCCC (stereo not given)
inactive: all assays above

[N-]=[N+]=[N-]
inactive: all assays above

OCC(F)(F)OC(F)(F)C(F)(F)OC(F)(F)CO
inactive: all assays above

Cc1c([N+](=O)[O-])cc2c(c1[N+](=O)[O-])C(C)(C)CC2(C)C
active: [1] 3.02 µM
inactive: all other assays above

CCC1(c2ccccc2)C(=O)N=C(O)NC1=O (stereo not given)
inactive: all assays above

CCOP(=S)(S)OCC
inactive: all assays above

COP(=O)(O)OC
not listed: [8]
inactive: all other assays above

CCC(C)(C)c1ccc(O)cc1
not listed: [8]
inactive: all other assays above

CCN(CC)c1ccccc1
not listed: [8]
inactive: all other assays above

Cc1ccc([N+](=O)[O-])cc1C
not listed: [8]
inactive: all other assays above

FC(F)(F)C(F)(C(F)(F)F)C(F)(F)C(F)(F)CC1CO1 (stereo not given)
not listed: [8]
inactive: all other assays above

c1nc[nH]n1
not listed: [6]
inactive: all other assays above

CC(Cl)CN(C)C (stereo not given)
not listed: [8]
inactive: all other assays above

O=S1(=O)OCC2C(CO1)C1(Cl)C(Cl)=C(Cl)C2(Cl)C1(Cl)Cl (stereo not given)
not listed: [8]
inactive: all other assays above

CCOP(=S)(OCC)SCSc1ccc(Cl)cc1
active: [1] 14.4 µM | [6] 3.97 µM
not listed: [8]
inactive: all other assays above

Cc1ccc2c(c1N)C(=O)c1ccccc1C2=O
not listed: [8]
inactive: all other assays above

CCCN(CCC)c1c([N+](=O)[O-])cc(C(C)C)cc1[N+](=O)[O-]
active: [1] 6.75 µM | [2] 13.9 µM | [4] 9.44 µM | [7] 20 µM
not listed: [6]
inactive: all other assays above

CC(O)C(F)(F)C(F)(F)F (stereo not given)
not listed: [6]
inactive: all other assays above

Cc1ccc(O)cc1C
not listed: [8]
inactive: all other assays above

N#Cc1c(-c2ccc(Cl)cc2)[nH]c(C(F)(F)F)c1Br
active: [1] 0.0566 µM | [2] 3.97 µM | [3] 6.18 µM | [4] 20 µM | [6] 2.9 µM | [7] 0.39 µM | [9] 8 µM
inactive: [5] | [10]

Nc1ccc([N+](=O)[O-])cc1Cl
not listed: [8]
inactive: all other assays above

CC(C)(C)OOC(C)(C)C
not listed: [8]
inactive: all other assays above
